# According to PubChem BioAssay (NCATS):
# Values without a mark were called inactive. Records with an inconclusive call do not appear. Active and inactive are the calls of the source. Unless noted, the call rests on the fitted dose curve; in most records, active means well fitted curve in either direction with a large enough effect (not every such curve was filed as active); inconclusive means small, poorly fitted or top-dose-only effect, or another doubt; inactive means flat fitted curve, though single readings scatter.
# Assays:
# [1] = target: Lysosomal acid glucosylceramidase (Homo sapiens) (UniProt P04062); experiment: Glucocerebrosidase-p2 (AID 348; in the data active means potency below about 10 µM; further: potency means the concentration at half of the fitted maximal effect); details: purified GBA, blue fluorogenic substrate, 40 min
# Summary of the method: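 Compounds titrated from 0.6 nM upwards against 0.2 nM enzyme in pH 5.9 citric acid/KH2PO4, taurocholate, tween-20; blue fluorogenic substrate 80 uM, 40 min room temperature, stopped and read Ex 365/Em 440 for AC50.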
# [2] = AP1 Signaling Pathway (AID 357); details: ME-180 AP-1-bla reporter, EGF-induced, beta-lactamase ratio, 5 h; at 7.69 µM (top of the series) unless noted;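 further: ME-180 reporter cells stimulated with EGF at its EC50 level; on the % scale 0 is the no-effect control and ±100 the full control effect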
# Summary of the method: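 Cells are seeded overnight, exposed to compound titrations and an EC50 level of EGF for 5 hours at 37 °C, then loaded with CCF4 dye for 2.5 hours. Beta-lactamase activity under the AP-1 element is read as a blue/green ratio.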
# [3] = target: Cytochrome P450 1A2 (Homo sapiens) (UniProt P05177); experiment: p450-cyp1a2 (AID 410; calls by dose curve; further: potency means the concentration at half of the fitted maximal effect;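 on activity change, negative = inhibition: -100% = full effect of reference inhibitor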); details: recombinant CYP1A2, luciferin-ME demethylation, luminescence; series mostly up to 11.4 µM
# Summary of the method: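 Human CYP1A2 (20nM) demethylated Luciferin-ME at its Km (100uM) in 100mM KPO4. After 10 min compound preincubation, NADPH regeneration ran the reaction 60 min at room temperature. Luciferin was read by luminescence, normalized to 57 uM furafylline.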
# [4] = NFAT Signaling Pathway (AID 444); details: Jurkat NFAT-bla M1, carbachol, beta-lactamase ratio, 5 h; at 7.69 µM (top of the series) unless noted;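 further: carbachol stimulus at about its EC50 of 1 µM final; on the % scale 0 is the no-effect control and ±100 the full control effect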
# Summary of the method: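 Read-out: CCF4 FRET ratio (460 nm/530 nm) after 1 h RT dye loading, used for %activity and AC50 from titration series. Cells: Jurkat NFAT-β-lactamase/M1 line, treated with compound plus 1 uM carbachol for 5 h, 37 °C.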
# [5] = Stat Signaling Pathway (AID 446); details: ME-180 SIE beta-lactamase reporter, IL-6 stimulated, 5 h; at 7.69 µM (top of the series) unless noted;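 further: ME-180 cervical cancer cells given 40 pM IL-6 alongside compound; SIE-controlled beta-lactamase reporter measured as 460/530 nm FRET emission ratio; on the % scale 0 is the no-effect control and ±100 the full control effect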
# Summary of the method: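 Screening format detects activators and inhibitors alike: ME-180 SIE-bla cells stimulated at 40 pM IL-6 for 5 hrs with compound, then dual-emission beta-lactamase read at 405 nm excitation.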
# [6] = target: Glucocorticoid receptor (Homo sapiens) (UniProt P04150); experiment: GR-GFP Redistribution (AID 450;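 active means compounds whose dose series gives a full or clear partial fitted curve of increased nuclear translocation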; further: potency means the concentration at half of the fitted maximal effect); details: U2OS GR-GFP nuclear translocation, laser cytometry, 2 h
# [7] = target: Glucocorticoid receptor (Homo sapiens) (UniProt P04150); experiment: GR-EFC Redistribution (AID 451; calls by dose curve; further: potency means the concentration at half of the fitted maximal effect); details: CHO-K1 GR-EFC translocation, beta-gal luminescence, 2 h
# Summary of the method: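 Translocation of GR-ED fusion to nuclear EA restores b-gal, read by luminescence after 1 h room-temperature detection. Engineered CHO-K1 biosensor cells, 1,000/well, exposed 2 h at 37 C to titrations up to 46 uM final.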
# [8] = target: Mitogen-activated protein kinase 10 (Mus musculus) (UniProt Q61831); experiment: JNK3 AlphaScreen Assay (AID 530); details: JNK3 lysate, c-Jun phosphorylation; series mostly up to 11.4 µM;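 further: kinase came from lysate of stimulated human HepG2 cells; signal reports phosphorylation of biotinylated GST-cJun 1-79 at Ser73 with 10 µM ATP; on the % scale 0 is the no-effect control and ±100 the full control effect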
# Summary of the method: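 Room-temperature AlphaScreen kinase assay; pre-activated HepG2 lysate as JNK3 source, biotin-GST-cJun(1-79) substrate, 10 uM ATP, compound 15 min preincubation.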
# [9] = target: 3',5'-cyclic-AMP phosphodiesterase 4B (Homo sapiens) (UniProt Q07343); experiment: qHTS Assay for Inhibitors of PDE-IV (AID 607; active means well fitted activation curve with a large enough effect in the main read-out, with a control signal flat, not every such curve was filed as active; further: % of control where 0% means no effect); details: HEK293 ACTOne CNG channel cells, membrane potential fluorescence; series mostly up to 22.9 µM
# Summary of the method: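 The readout is membrane depolarisation from a cAMP-sensing CNG channel, detected with a potential dye at ex 535/em 590. Cells were HEK293-derived (endogenous PDE-IV) at 1000 cells/well, titrated up to 22.9 uM final.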
# [10] = target: Cytochrome P450 3A4 (Homo sapiens) (UniProt P08684); experiment: qHTS Assay for Activators of Cytochrome P450 3A4 (AID 885; active means well fitted curve in the direction sought with a large enough effect; an effect the other way counts as inactive or inconclusive; further: nearly all actives have a fitted effect of over 65% in size); details: recombinant CYP3A4, Luciferin-PPXE luminescence, 60 min; series mostly up to 11.4 µM
# Summary of the method: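 Steps: enzyme/substrate mix dispensed; compound added, 10 min RT; NADPH regeneration solution added, 60 min RT; luciferin detection buffer stops reaction; 20 min later luminescence measured.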
# [11] = target: Cytochrome P450 2D6 (Homo sapiens) (UniProt P10635); experiment: qHTS Assay for Inhibitors and Substrates of Cytochrome P450 2D6 (AID 891; active means well fitted curve in the direction sought with a large enough effect; an effect the other way counts as inactive or inconclusive; further: nearly all actives have a fitted effect of over 60% in size; further: potency means the concentration at half of the fitted maximal effect); details: recombinant CYP2D6, luciferin-ME EGE luminescence; series mostly up to 11.4 µM
# Summary of the method: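 Human CYP2D6 (5 nM) with 30 uM Luciferin-ME EGE (at Km) in 100 mM KPO4, compound preincubated 10 min, then NADPH regeneration system for 60 min at room temperature. Luciferin read by luminescence; normalized to 1.43 uM quinidine.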
# [12] = target: Cytochrome P450 2C19 (Homo sapiens) (UniProt P33261); experiment: qHTS Assay for Inhibitors and Substrates of Cytochrome P450 2C19 (AID 899; active means well fitted curve in the direction sought with a large enough effect; an effect the other way counts as inactive or inconclusive; further: nearly all actives have a fitted effect of over 60% in size; further: potency means the concentration at half of the fitted maximal effect); details: recombinant CYP2C19, luciferin-H EGE luminescence; series mostly up to 11.4 µM
# Summary of the method: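 Luminescence readout of luciferin formed from 10uM Luciferin-H EGE (KM level) by 5 nM CYP2C19 in 50mM KPO4. 60 min NADPH-driven reaction at 37C after 10 min compound preincubation; data scaled to 57uM ketoconazole inhibition.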
# [13] = Confirmation and Secondary Assay for Modulators of Hemoglobin Beta Chain Splicing at IVS2 654 locus (AID 910; active means well fitted curve in the direction sought with a large enough effect; an effect the other way counts as inactive or inconclusive;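 further: HeLa cells stably carrying EGFP split by mutant beta-globin IVS2-654 intron; per-well total GFP intensity by laser scanning cytometry after 2-day treatment; % of control where 0% means no effect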); details: HeLa EGFP-654 splicing reporter, GFP fluorescence, 48 h; series mostly up to 38.3 µM
# Summary of the method: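 Readout: per-well total peak green fluorescence (488 nm ex, 500–520 nm em) from objects 5–250 µm, reflecting correct splicing of an EGFP-654 reporter. Compounds were applied for 2 days at 37 °C to overnight-plated HeLa EGFP-654 cells; controls were DMSO and 500 nM IVS2-654 PNA.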
# [14] = qHTS Assay for Identification of Small Molecule Agonists for Hypoxia Response Element Signaling Pathway (AID 914; active means well fitted activation curve with a large enough effect in the signal ratio, with a control signal flat, not every such curve was filed as active; the % refers to the signal ratio; further: % of control where 0% means no effect); details: ME-180 (cervical carcinoma) HRE-bla reporter, beta-lactamase ratio, CoCl2, 17 h; activation: hits give high values
# Summary of the method: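 Compounds in a titration series were added to ME-180 reporter cells alongside an EC50 level of CoCl2. After 17 hours, beta-lactamase activity was read as the 460nm/530nm emission ratio of CCF4, giving AC50 values.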
# Sequence of Cytochrome P450 2C19 (Homo sapiens) (P33261 whole entry, looked up): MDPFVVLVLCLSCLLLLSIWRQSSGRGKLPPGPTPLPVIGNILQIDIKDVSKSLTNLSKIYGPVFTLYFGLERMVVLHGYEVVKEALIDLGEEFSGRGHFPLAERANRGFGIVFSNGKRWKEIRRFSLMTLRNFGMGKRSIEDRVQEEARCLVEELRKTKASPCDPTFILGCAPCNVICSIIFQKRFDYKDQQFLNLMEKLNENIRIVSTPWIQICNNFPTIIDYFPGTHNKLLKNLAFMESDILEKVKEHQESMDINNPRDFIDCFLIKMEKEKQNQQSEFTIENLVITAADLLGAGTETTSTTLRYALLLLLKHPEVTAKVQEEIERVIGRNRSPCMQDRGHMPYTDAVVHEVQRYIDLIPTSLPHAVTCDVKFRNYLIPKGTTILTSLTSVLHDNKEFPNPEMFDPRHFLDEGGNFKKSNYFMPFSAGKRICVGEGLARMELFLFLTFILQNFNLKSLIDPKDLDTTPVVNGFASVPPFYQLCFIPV
# Sequence of Glucocorticoid receptor (Homo sapiens) (P04150 whole entry, looked up, the tested form may be a part): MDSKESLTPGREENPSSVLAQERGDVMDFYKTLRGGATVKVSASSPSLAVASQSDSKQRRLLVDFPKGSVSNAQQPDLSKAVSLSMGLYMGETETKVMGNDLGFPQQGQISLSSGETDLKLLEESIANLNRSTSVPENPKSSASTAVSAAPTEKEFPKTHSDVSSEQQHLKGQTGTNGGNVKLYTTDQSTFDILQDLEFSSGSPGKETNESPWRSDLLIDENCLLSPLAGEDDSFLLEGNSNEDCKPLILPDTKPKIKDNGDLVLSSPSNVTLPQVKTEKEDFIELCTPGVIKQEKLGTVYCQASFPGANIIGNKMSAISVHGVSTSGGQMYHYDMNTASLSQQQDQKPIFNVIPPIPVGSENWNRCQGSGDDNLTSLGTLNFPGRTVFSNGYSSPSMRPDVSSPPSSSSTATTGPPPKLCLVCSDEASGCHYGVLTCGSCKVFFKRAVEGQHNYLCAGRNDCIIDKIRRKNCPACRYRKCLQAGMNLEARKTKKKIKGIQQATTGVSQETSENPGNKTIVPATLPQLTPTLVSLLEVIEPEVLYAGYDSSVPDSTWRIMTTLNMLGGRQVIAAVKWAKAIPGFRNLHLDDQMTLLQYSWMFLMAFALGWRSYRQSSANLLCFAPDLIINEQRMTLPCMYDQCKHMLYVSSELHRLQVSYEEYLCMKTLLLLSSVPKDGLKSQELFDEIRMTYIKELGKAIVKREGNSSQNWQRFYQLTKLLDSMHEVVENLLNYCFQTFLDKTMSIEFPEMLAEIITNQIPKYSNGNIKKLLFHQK
# Sequence of 3',5'-cyclic-AMP phosphodiesterase 4B (Homo sapiens) (Q07343 whole entry, looked up): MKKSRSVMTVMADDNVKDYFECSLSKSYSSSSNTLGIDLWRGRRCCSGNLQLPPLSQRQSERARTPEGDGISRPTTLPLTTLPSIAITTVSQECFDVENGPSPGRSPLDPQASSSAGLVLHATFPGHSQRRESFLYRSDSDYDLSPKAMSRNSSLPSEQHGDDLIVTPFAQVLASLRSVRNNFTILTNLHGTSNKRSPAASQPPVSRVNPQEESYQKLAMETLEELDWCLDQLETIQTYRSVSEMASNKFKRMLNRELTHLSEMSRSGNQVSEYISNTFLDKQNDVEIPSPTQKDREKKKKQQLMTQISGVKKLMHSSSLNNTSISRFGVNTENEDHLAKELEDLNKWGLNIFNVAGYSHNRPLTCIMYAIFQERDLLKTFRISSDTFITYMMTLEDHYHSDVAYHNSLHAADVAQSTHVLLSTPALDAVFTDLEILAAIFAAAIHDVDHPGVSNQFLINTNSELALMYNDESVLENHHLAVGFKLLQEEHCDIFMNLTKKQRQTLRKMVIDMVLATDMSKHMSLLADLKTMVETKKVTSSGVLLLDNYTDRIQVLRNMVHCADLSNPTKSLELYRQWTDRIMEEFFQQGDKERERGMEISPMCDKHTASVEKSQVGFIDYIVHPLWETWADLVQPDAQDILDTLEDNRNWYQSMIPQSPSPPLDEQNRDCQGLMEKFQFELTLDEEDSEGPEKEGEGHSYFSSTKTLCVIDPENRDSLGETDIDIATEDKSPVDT
# Sequence of Cytochrome P450 2D6 (Homo sapiens) (P10635 whole entry, looked up): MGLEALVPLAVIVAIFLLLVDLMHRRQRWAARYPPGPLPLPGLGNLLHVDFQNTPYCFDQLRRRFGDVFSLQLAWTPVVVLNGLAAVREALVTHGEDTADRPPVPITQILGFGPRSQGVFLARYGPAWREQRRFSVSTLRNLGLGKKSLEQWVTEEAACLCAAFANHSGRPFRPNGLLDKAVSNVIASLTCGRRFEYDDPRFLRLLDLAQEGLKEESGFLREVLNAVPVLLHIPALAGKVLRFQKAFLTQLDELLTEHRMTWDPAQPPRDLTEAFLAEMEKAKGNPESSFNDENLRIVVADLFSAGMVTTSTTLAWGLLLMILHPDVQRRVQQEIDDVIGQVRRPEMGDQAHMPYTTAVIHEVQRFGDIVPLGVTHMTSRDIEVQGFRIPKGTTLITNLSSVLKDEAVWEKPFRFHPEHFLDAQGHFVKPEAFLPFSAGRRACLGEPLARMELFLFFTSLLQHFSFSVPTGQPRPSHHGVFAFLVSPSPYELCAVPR
# Sequence of Cytochrome P450 1A2 (Homo sapiens) (P05177 whole entry, looked up): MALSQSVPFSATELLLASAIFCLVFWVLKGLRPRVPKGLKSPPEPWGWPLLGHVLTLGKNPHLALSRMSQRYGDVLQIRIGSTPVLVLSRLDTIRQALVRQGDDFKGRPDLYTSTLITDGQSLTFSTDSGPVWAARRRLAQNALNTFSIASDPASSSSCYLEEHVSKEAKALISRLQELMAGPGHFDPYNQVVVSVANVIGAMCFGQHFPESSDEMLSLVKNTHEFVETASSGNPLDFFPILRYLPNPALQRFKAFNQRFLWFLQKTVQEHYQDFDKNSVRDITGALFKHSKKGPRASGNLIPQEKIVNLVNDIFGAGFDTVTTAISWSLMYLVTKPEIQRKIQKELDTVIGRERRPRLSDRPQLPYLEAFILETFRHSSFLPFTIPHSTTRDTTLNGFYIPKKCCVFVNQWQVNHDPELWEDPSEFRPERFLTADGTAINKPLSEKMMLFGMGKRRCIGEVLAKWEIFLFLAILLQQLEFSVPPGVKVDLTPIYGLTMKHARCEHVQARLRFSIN
# Sequence of Cytochrome P450 3A4 (Homo sapiens) (P08684 whole entry, looked up): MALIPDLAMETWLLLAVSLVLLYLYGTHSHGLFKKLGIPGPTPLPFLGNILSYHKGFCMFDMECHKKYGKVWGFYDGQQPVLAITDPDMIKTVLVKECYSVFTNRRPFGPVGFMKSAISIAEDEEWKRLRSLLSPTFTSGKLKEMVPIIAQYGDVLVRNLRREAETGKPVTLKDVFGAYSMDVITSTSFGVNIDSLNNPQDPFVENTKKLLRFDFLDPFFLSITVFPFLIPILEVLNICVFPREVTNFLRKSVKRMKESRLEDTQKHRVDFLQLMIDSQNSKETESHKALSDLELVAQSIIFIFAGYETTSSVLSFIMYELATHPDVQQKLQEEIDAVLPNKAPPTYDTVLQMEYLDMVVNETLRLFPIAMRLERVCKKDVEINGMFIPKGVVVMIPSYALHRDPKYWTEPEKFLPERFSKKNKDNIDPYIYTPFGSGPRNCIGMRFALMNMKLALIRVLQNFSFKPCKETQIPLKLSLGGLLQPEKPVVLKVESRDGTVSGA
# Sequence of Lysosomal acid glucosylceramidase (Homo sapiens) (P04062 whole entry, looked up): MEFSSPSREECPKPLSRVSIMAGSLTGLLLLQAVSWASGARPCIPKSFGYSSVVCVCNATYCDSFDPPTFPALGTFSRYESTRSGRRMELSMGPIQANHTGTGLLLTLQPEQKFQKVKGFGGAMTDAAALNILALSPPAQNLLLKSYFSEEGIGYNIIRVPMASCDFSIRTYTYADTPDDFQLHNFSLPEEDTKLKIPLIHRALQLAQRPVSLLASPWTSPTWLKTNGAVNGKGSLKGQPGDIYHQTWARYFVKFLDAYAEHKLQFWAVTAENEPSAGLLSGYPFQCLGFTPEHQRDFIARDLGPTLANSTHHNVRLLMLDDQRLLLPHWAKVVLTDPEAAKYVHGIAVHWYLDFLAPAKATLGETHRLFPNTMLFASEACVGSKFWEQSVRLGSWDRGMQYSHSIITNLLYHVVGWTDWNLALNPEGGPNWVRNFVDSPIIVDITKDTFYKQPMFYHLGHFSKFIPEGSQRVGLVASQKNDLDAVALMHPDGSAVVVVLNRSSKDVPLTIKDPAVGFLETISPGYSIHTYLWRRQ
SMILES,Potency [1],"activity change, negative = inhibition [2] [%]",Potency [3],"activity change, negative = inhibition [4] [%]","activity, negative = inhibition [5] [%]",Potency [6] [µM],Potency [7] [µM],Potency [8],Potency [9],Potency [10],Potency [11],"activity change, negative = inhibition [3]",Potency [12],outcome [13],activation [14] [%]
O=C(CSc1nc2ccccc2c2ccccc12)c1ccccc1,> 11.4 µM,-2.08,0.251 µM (active),10.2,-4.01,> 46,> 9.22,inactive,inactive,inactive,,,,,
COc1c(O)ccc2c1CN1CCc3cc4c(cc3[C@@H]1C2)OCO4,> 11.4 µM,-4.62,0.501 µM (active),-25.2,7.58,> 46,> 9.22,inactive,inactive,inactive,0.158 µM (active),,,,
N/N=C1/c2ccccc2N[C@H]1OC(=O)Nc1cccc(Cl)c1,> 11.4 µM,-17.3,0.794 µM (active),-19.2,-0.394,> 46,> 9.22,inactive,inactive,inactive,,,,,
Cc1cc(C(C)(C)C)c(OCCCN2CCOCC2)c(C(C)(C)C)c1,> 11.4 µM,3.87,,-12.7,0.456,> 46,> 9.22,inactive,inactive,inactive,2 µM (active),-17.7% [at 2.29 µM],,,
CCCCN1CSC(=S)N(Cc2ccccc2)C1,> 11.4 µM,3.6,3.98 µM (active),-0.909,2.92,> 46,> 9.22,inactive,inactive,inactive,,,1.26 µM (active),,
COCCn1c(=O)c(-c2cc(F)cc(F)c2)nc2cnc(OC)nc21,> 11.4 µM,-11.6,3.98 µM (active),-5.01,-2.4,> 9.22,> 46,inactive,inactive,inactive,,,,,
CC1(C)[C@@H]2CC[C@@](C)(C2)[C@H]1OC(=O)c1ccccc1C(=O)O,> 11.4 µM,-1.12,inactive,4.7,-3.05,> 46,> 9.22,inactive,inactive,inactive,inactive,,inactive,,
CC(C)(C)CC(C)(C)c1ccc(O)c(C[N+](C)(C)[O-])c1,> 11.4 µM,0.484,,17.3,0.425,> 46,> 9.22,inactive,inactive,inactive,,-17.9% [at 2.29 µM],,,
Nc1nc(SCc2ccccc2)c2ncn(Cc3ccccc3)c2n1,> 11.4 µM,-24.3,0.251 µM (active),9.29,-3.2,> 46,> 9.22,inactive,inactive,inactive,,,2.51 µM (active),,
COc1ncc2nc(-c3ccc(Cl)cc3)c(=O)n(C[C@H]3CCCO3)c2n1,> 11.4 µM,-1.85,0.501 µM (active),-7.47,-9.41,> 9.22,> 46,inactive,inactive,inactive,,,,,
C[C@H](C(=O)c1ccccc1)[C@@H](c1ccccc1)N1CCOCC1,> 11.4 µM,-4.08,inactive,5.21,8.2,> 46,> 9.22,inactive,inactive,inactive,,,1.58 µM (active),,
O=C(O)CCC(=O)c1ccc2ccc3cccc4ccc1c2c34,> 11.4 µM,5.4,1.26 µM (active),19.9,-5.24,> 46,> 9.22,inactive,inactive,,inactive,,,,
CN(C)C(=O)c1ccc(-c2nc(Nc3ccncc3)c3ccccc3n2)cc1,3.84 µM (active),-14.2,7.94 µM (active),-7.95,-6.09,> 46,> 46,inactive,inactive,inactive,,,,inactive,-8.23
C[C@]12CC[C@H]3c4ccc(O)cc4CC[C@@H]3[C@H]1C/C(=N/O)[C@H]2O,> 11.4 µM,-6.54,inactive,3.7,1.89,> 46,> 9.22,inactive,inactive,,inactive,,,,
